# Only some compounds are listed: those with a hit (about 5.4% of all), similar ones and a draw of the others.
# RORgamma inh: qHTS for inhibitors of ROR gamma transcriptional activity; Drosophila S2 Gal4-RORgamma UAS-luciferase reporter, 20 h; Potency, µM (doses to about 53.6 µM), without a hit: top-dose activity change, negative = inhibition, usual class: inhibitors; 310,000 compounds, 5.4% hits; further: potency means the concentration at half of the fitted maximal effect; on the % scale 0 is the no-effect control and ±100 the full control effect; nearly all actives have a fitted effect of over 60% in size
# Target sequence (P51450 whole entry, looked up, the tested form may be a part): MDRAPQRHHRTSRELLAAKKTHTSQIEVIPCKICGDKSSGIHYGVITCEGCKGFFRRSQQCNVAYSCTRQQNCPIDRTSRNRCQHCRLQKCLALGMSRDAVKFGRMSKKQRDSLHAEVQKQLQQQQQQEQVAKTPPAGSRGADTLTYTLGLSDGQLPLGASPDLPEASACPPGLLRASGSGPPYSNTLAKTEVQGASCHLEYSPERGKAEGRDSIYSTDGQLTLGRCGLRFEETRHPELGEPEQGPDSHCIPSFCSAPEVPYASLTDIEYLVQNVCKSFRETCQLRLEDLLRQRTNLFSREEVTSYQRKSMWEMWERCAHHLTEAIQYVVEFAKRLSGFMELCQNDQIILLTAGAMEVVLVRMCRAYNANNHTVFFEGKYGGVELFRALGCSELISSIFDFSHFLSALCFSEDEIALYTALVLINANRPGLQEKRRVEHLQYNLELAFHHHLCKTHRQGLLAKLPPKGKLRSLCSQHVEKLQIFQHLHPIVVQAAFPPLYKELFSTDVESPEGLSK
#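 Using a luciferase readout, inhibitors were identified by reduced reporter activity in Drosophila cells coexpressing a copper-inducible Gal4–ROR gamma fusion and UAS-driven Photinus luciferase, incubated 20 hr after 700 uM copper sulfate.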
# p53 reactivation: qHTS assay for re-activators of p53 using a Luc reporter; H1299 p53-A138V BP100-luciferase reporter, luminescence, 24 h; Potency, µM (titrated, usually from 92.2 µM), for inactives: at the top dose activity change, positive = activation, usual class: activators; 320,000 compounds, 0.063% hits; further: potency means the concentration at half of the fitted maximal effect; % of control where 0% means no effect; nearly all actives have a fitted effect of over 45% in size
#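 H1299 (p53-null), stable ts p53-A138V + BP100-Luc; 1000 cells/well, Opti-MEM/10% FBS; cpd 4 pt, 1:5; 24 h, 37 deg C, 5% CO2; detection reagent 10 min RT; luminescence.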
# VP16 counter: VP16 counterscreen qHTS for inhibitors of ROR gamma transcriptional activity. 310,000 compounds, 3.5% hits. Potency, µM (titrated, usually from 53.6 µM), for the others: top-dose activity, negative = inhibition, most hits filed as inhibitors. Drosophila S2 Gal4-VP16 UAS-luciferase, luminescence, 20 h. AID 2546, 2010;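 further: Gal4-VP16 expression switched on by copper sulfate through the metallothionein promoter; potency means the concentration at half of the fitted maximal effect; on the % scale 0 is the no-effect control and ±100 the full control effect; nearly all actives have a fitted effect of over 50% in size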
# Six1-Eya2 blk: qHTS Assay for Inhibitors of the Six1/Eya2 Interaction; AID 651725, 2012; 360,000 compounds, 0.56% hits; activity change, % (test concentration not listed); Homeobox protein SIX1 (Homo sapiens) + Protein phosphatase EYA2 (Homo sapiens), …; AlphaScreen GST-Six1/His-Eya2 binding, biochemical; active compounds read low; in the data active means activity change below about -65%; inconclusive means mostly about -30% to -63%; further: on the % scale 0 is the no-effect control and ±100 the full control effect
#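 Six1/Eya2 binding was read as AlphaScreen signal after compounds were pinned into GST-Six1 plus His-tagged Eya2 (5X stock 250/500 nM) in pH 8.0 Tris/NaCl/TCEP buffer, beads added, then incubated 1 h, 37 C, dark.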
# CtBP-E1A inh: qHTS Assay for Inhibitors of the CtBP/E1A Interaction; CtBP / adenovirus E1A interaction (AlphaScreen); AlphaScreen GST-E1A/His-CtBP binding, 1536-well; active compounds read low; activity change, % (test concentration not listed); 340,000 compounds, 0.49% hits; AID 651724, 2012; in the data active means activity change below about -65%; inconclusive means mostly about -30% to -63%; further: on the % scale 0 is the no-effect control and ±100 the full control effect
#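 In 5 uL wells, 23 nL compound meets equimolar GST-E1A and His-CtBP (5X stock 125 nM each) for 2 h, 37 °C. Beads (5X, 50 ug/mL) then 1 h, 37 °C, dark.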
# Starred values were filed as active, the others as inactive; ? = inconclusive; . = not tested or not shown; [ ] = remark or other dose. Unless noted, the call rests on the fitted dose curve; in most records, active means well fitted curve in the direction sought with a large enough effect; inconclusive means small, poorly fitted or top-dose-only effect, or another doubt; inactive means no such curve, though single readings can be large; an effect the other way counts as inactive or inconclusive.
SMILES,RORgamma inh,p53 reactivation,VP16 counter,Six1-Eya2 blk,CtBP-E1A inh
COc1ccc(OC)c(/C=N\NC(=O)c2cc3c(ccc4ccccc43)o2)c1,-35.9%,-0.5%,-12.7%,-10.2,-18.0
CCC(C)C1NC(=S)N(Cc2ccccc2)C1=O (stereo not drawn),10µM*,13.1%,?,3.6,-12.0
Brc1csc(/C=N/Nc2nc3ccccc3s2)c1,0.562µM*,?,1.26µM*,-12.1,-7.1
O=S1(=O)Nc2c(ccc3cccnc23)-c2ccccc21,1.26µM*,-69.9%,2.51µM*,-91.3*,-89.0*
S=c1[nH]c2ccccc2o1,28.2µM*,-11.5%,-18.5%[10 µM],19.8,.
COc1cc(NC(=S)NCCC(c2ccccc2)c2ccccc2)cc(OC)c1,4.47µM*,3.5%,8.91µM*,-17.7,0.5
O=C(/C=C/c1ccco1)Nc1nc(-c2ccccn2)cs1,2.82µM*,14.5%,11.2µM*,-73.9*,.
Cc1nn(C)c(C(=O)NNC(=S)NCC(C)C)c1Cl,3.16µM*,-1.8%,-19.1%,3.7,3.1
S=C(Nc1ccccc1Oc1ccccc1)Nc1cccc(Cl)c1Cl,12.6µM*,1.4%,?,-5.7,-2.0
O=c1ccc(-c2n[nH]c(=S)n2-c2ccc(F)c(Cl)c2)n[nH]1,-38.4%,3.4%,7.2%,7.5,0.0
COc1ccc(/C=C(/NC(=O)c2cccc([N+](=O)[O-])c2)C(=O)O)cc1,-10.0%,6.0%,-7.2%,-3.0,5.1
Cc1csc(NC(=O)CCCSc2nc3ccccc3s2)n1,31.6µM*,-0.7%,2µM*,-6.1,-9.4
NN(Cc1ccccc1)C(=S)Nc1ccc(Cl)c(Cl)c1,11.2µM*,29.7%,?,7.5,14.7
CC1(C)OCC([C@H](O)C2=CCCCC2=O)CO1,12.0%,.,-0.2%,.,.
CCCNC(=O)Nc1nc(C(N)c2ccc(OC)cc2)cs1 (stereo not drawn),.,.,.,-65.5*,?
C/C(=N\NC(=O)c1ccc(OC2CCCC2)cc1)c1ccc(O)cc1,14.1µM*,-6.2%,?,-3.3,-5.0
N/C(=N\c1nc2ccccc2o1)NC(=O)c1ccc([N+](=O)[O-])cc1,-24.1%,13.0%,-3.6%,0.0,7.9
Cc1ccc(NCc2nnc(SCC(=O)Nc3nnc(C)s3)n2C)cc1,13.5%,1.5%,-4.7%,8.1,-1.4
O=C1C=CC(=O)c2c(O)c(N3CCN(CCO)CC3)c(Cl)c(O)c21,.,.,.,?,-13.4
CCCC(=O)Nc1cccc(NC(=O)c2ccc([N+](=O)[O-])cc2Cl)c1,-37.3%,-11.2%,-12.6%,-6.2,-2.7
O=C(N/N=C/c1ccccn1)c1ccc(Br)cc1,6.31µM*,?,3.16µM*,?,-65.2*
FC(F)(F)c1cccc(-c2ccc(/C=N/Nc3nncc(-c4ccccc4)n3)o2)c1,-4.6%,-1.4%,-1.3%,4.4,.
CCOc1ccc(NC(=S)Nc2ccc(OCc3ccccc3)cc2)cc1,?,4.0%,22.4µM*,9.5,4.5
O=C(N/N=C/c1ccccc1)c1ccc2c(c1)OCO2,?,.,11.2µM*,1.2,2.8
N/C(=N\c1nc2ccccc2o1)NC(=O)c1ccc(Cl)cc1,10µM*,20.9%,?,3.6,0.6
SMILES,RORgamma inh,p53 reactivation,VP16 counter,Six1-Eya2 blk,CtBP-E1A inh
COc1ccccc1Nc1nc(C)cc(C)c1C(N)=O,6.8%,-4.7%,2.0%,-1.0,3.5
Cc1ccc(NC(=S)N(Cc2ccccc2)C(C)C)cc1,10µM*,4.1%,?,1.7,-0.4
S=C(NCc1ccco1)N1CCN(C(c2ccccc2)c2ccccc2)CC1,12.6µM*,6.7%,?,-6.6,4.0
Cc1ccc(C(=O)Nc2nccs2)cc1,?,0.9%,-8.2%,-3.3,-1.2
COCCCNC(=S)N/N=C/c1ccc(N(C)C)cc1,2.82µM*,10.3%,7.08µM*,-12.2,22.9
CN(C)c1ccc(/C=N/N=C2/NC(=O)/C(=C/c3ccc([N+](=O)[O-])cc3)S2)cc1,2.82µM*,-1.7%,?,-10.3,-16.0
COc1cc(CN2CCCC(C(=O)c3ccc4c5c(cccc35)CC4)C2)cc(OC)c1O (stereo not drawn),?,0.6%,?,-21.8,-2.4
Cc1ccc(/C=C/C(=O)NC2=NCCS2)cc1,11.2µM*,?,?,-5.8,-1.2
Cc1ccc(OCc2nc(-c3ccccn3)n[nH]2)cc1,3.16µM*,?,5.01µM*,-91.8*,-98.1*
Cc1cc(Cl)ccc1OCC(=O)N1C(C)CCCC1C (stereo not drawn),-34.5%,19.7%,?,2.3,3.9
CCC(C)(C)C(=O)O[C@@H]1C[C@@H](C)C=C2C=C[C@H](C)[C@H](CC[C@@H]3C[C@@H](O)CC(=O)O3)[C@H]21,-38.1%,.,?,.,.
C=CCn1c(O)c(N=NC(=S)Nc2ccc(OC)c(Cl)c2)c2ccccc21,2.82µM*,-7.0%,3.98µM*,?,1.5
CC(C)N1CCc2c(sc(NC(=O)c3ccc4ccccc4c3)c2C(N)=O)C1,?,6.6%,?,1.4,3.4
[N-]=[N+]=NC[C@H](Cc1ccccc1)N1CC[C@@H](OCc2ccccc2)CCC1=O,?,8.7%,?,5.8,-2.3
O=C(CCS(=O)(=O)c1ccc(F)cc1)Nc1nnc(-c2ccco2)o1,.,?,.,-10.0,-14.2
CC1=CSC2=NC(=O)/C(=C\c3cccn3-c3ccccc3)C(=N)N12,-3.9%,-4.6%,7.4%,-19.5,-11.3
O=C(NC1CCN(Cc2ccccc2)CC1)c1ccccc1OCc1ccccc1Cl,41.0%,4.7%,-12.0%,-15.2,-14.8
Cc1cc(C)c2c(=O)n(CC(=O)NC3CCCC3)sc2n1,?,-16.0%,?,6.0,0.6
CC(=NNC(=S)N1CCN(c2ccccn2)CC1)c1nccs1,.,.,.,-91.1*,-93.6*
O=C(CCCN1C(=O)/C(=C/c2ccccc2Cl)SC1=S)Nc1ccccn1,1.78µM*,-33.1%,?,-12.2,4.3
CCc1cccc(CC)c1NC(=S)N1CCn2cccc2C1c1cccnc1 (stereo not drawn),-22.9%,-14.9%,-0.1%,-21.3,-9.0
CN1CCN(S(=O)(=O)c2ccc(NC(=S)NC(=O)c3ccc(Cl)cc3)cc2)CC1,3.16µM*,?,?,?,-25.7
CCCNc1nc(Nc2ccc(C)cc2)nc(N2CCCC2)n1,?,1.5%,?,-3.2,-2.2
Cc1ccccc1N1C(=O)CC(N(O)c2ccccc2)C1=O (stereo not drawn),0.0%,29.3%,3.7%,7.6,-1.6
